Assay results: PubChem BioAssay (NCI)
The panel holds about 83,000 compounds, 20% with a hit somewhere; the sample as a whole holds those more often.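 The test compound was applied at a single concentration to cells in 96-well plates for 48 hours, and percent growth was recorded.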 A number with no mark means an inactive call. Calls of active or inactive are those of the source. The calls were made as follows: active = growth percent below 10; inactive = the rest.

Legend:
Test in all cases: NCI-60 one-dose screen, 48 h (100 = growth as untreated, 0 = no growth, -100 = all killed)
Conditions in all cases: 10 µM unless noted
SK-MEL-2 melanoma = test system: SK-MEL-2 melanoma
EKVX NSCLC = test system: EKVX NSCLC
SN12C renal = test system: SN12C renal
UO-31 renal = test system: UO-31 renal
TK-10 renal = test system: TK-10 renal
ACHN renal = test system: ACHN renal
CAKI-1 renal = test system: CAKI-1 renal
A498 renal = test system: A498 renal
CCRF-CEM leukemia = test system: CCRF-CEM leukemia
MOLT-4 leukemia = test system: MOLT-4 leukemia

| SMILES | growth (SK-MEL-2 melanoma) | growth (EKVX NSCLC) | growth (SN12C renal) | growth (UO-31 renal) | growth (TK-10 renal) | growth (ACHN renal) | growth (CAKI-1 renal) | growth (A498 renal) | growth (CCRF-CEM leukemia) | growth (MOLT-4 leukemia) |
| --- | --- | --- | --- | --- | --- | --- | --- | --- | --- | --- |
| COc1cc(C)cc2oc3oc(=O)c(-c4csc(-c5cc6ccccc6oc5=O)n4)cc3c(=O)c12 | 124% | 107% | 102% | 88.6% | 121% | 104% | 96.1% | 107% | 105% |  |
| COc1ccc(CCN2COc3c([C@@H](C)CCC=C(C)C)ccc(C)c3C2)cc1OC | 89.4% | 63.2% | 52.8% | 41.4% | 76.9% | 70% | 68.7% | 66.2% | 62.6% |  |
| Cc1ccc(/C=C/C(=N/N=C(N)N)c2ccccc2)cc1 | 49.3% | 35.4% | 34.3% | 21.7% | 44% | 48.5% | 16.4% | -5.04% (active) | 25.2% |  |
| Cc1c(C)c(C)c([N+](=O)[O-])c([N+](=O)[O-])c1C | 103% | 90.7% | 98.7% | 81.8% | 91.3% | 98.9% | 90.8% | 67.9% | 121% |  |
| COc1cc(C)c2c(=O)c3c(oc2c1)C(=O)c1c(O)c(OC)cc(O)c1C3=O | -25.7% (active) | 32.6% | 16.8% | 0.808% (active) | 23.8% | 0.624% (active) | 12.6% | 89% | 10.4% |  |
| COc1ccccc1/C=N\NC(=S)Nc1ccc(F)cc1 | 81% | 75.7% | 81.1% | 62.2% | 97.5% | 87.5% | 88.5% | 67% | 89.2% |  |
| CCN(CC)CCCC(C)Nc1cnc(C(=O)Nc2cccc3ccc(OC)nc23)cn1 (stereo not drawn) | 70.5% | 104% | 78.5% | 69.1% | 91% | -86.5% (active) | 94.7% | 46.2% | -7.65% (active) | 53.4% |
| Cc1nn(-c2ccc(Cl)cc2)c(=O)n1CCN1CCOCC1 | 61.1% | 75.5% | 89.6% | 66% | 64.4% | 38.7% | 72.4% | 105% | 63.2% | 90.9% |
| CSC(=S)N/N=C(\C)c1ccccn1 | 21.7% | 4.31% (active) | 24.2% | -0.858% (active) | 41.7% | 14.8% | -9.67% (active) | -3.97% (active) | 7.65% (active) | 0.153% (active) |
| FC(F)(F)c1ccc(/C=N/Nc2nnc3n2N=C(c2ccc(Cl)cc2)CS3)cc1 | 84.2% | 66.3% | 57.8% | 39.7% | 53.1% | 28.4% | 63.5% | 69.9% | 99.4% |  |
| CCCCNCC(O)c1cc(-c2ccc(C(F)(F)F)cc2)nc(-c2ccc(C(F)(F)F)cc2)c1 (stereo not drawn) | -67.1% (active) | -61.8% (active) | -73.2% (active) | -88.2% (active) | -94.4% (active) | -71.6% (active) | -73% (active) | -68.1% (active) | -36.4% (active) | -56.7% (active) |
| O=C1Nc2ccccc2/C1=C/c1c[nH]c2ccccc12 | 99.8% | 15.7% | 64.5% | 29.3% | 110% | 66.7% | 42.8% | 91.6% | 58.9% | 65.6% |
| CCN(C(=O)Nc1cccc2ccccc12)c1ccccc1 | 108% | 95.9% | 103% | 73% | 108% | 99.5% | 99.9% | 90.2% | 109% | 72.6% |
| COc1ccc(-n2nc(C(=O)NCC(=O)Nc3nc4cc(OC)ccc4s3)c3ccccc3c2=O)cc1 | -19.9% (active) | 30.4% | 41.7% | -0.0591% (active) | -41.9% (active) | -1.26% (active) | -27.5% (active) | -2.05% (active) | 92.7% | 58.5% |
| C#CCNC(=S)N/N=C(\C)c1ccccn1 | 74.3% | 22.1% | 13.4% | -13.9% (active) | 50.9% | 15.7% | -13.6% (active) | 16.7% | 13.4% | 3.54% (active) |
| O=[N+]([O-])c1ccccc1CN1CCCCC1 | 100% | 86.8% | 105% | 89.4% | 121% | 113% | 108% | 99.5% | 85.4% | 115% |
| CCC(C)C1NC(=O)c2nc(oc2-c2ccccc2)-c2csc(n2)-c2csc(n2)-c2nc(oc2C)-c2coc(n2)CNC(=O)C(C(C)CC)NC1=O (stereo not drawn) | -80.1% (active) | -71.3% (active) | -65.3% (active) | -90.1% (active) | -86.7% (active) | -91.3% (active) | -95.2% (active) | -85.3% (active) | -66.4% (active) | -66.2% (active) |
| C/C(=C\C(=N\N=C(N)N)c1ccc(Cl)cc1)c1ccc(Cl)cc1 | -86.4% (active) | -28.2% (active) | -73.8% (active) | -80.1% (active) | -83.4% (active) | -85.8% (active) | -58.4% (active) | -93.6% (active) | -22.5% (active) | -48% (active) |
| Cc1cc(C)cc(NC(=O)Cn2nncc2CN2C(=O)CSC2=O)c1 | 106% | 90.3% | 103% | 99.7% | 99.8% | 99.6% | 95.2% | 118% | 113% | 105% |
| CN(C)c1ccc(/C=N/Nc2nnc3n2N=C(c2ccc(Cl)cc2)CS3)cc1 | 97.5% | 89% | 95% | 74.9% | 92.9% | 99.5% | 96.8% | 85.6% | 86.8% | 66.6% |
| CCCC(CCC)NCC(O)c1cc(-c2ccc(C(F)(F)F)cc2)nc(C(F)(F)F)c1 (stereo not drawn) | -66.1% (active) | -9.08% (active) | -78.5% (active) | -44.9% (active) | -63.8% (active) | -60.1% (active) | -28.1% (active) | -31% (active) | -7.92% (active) | -30.6% (active) |
| COc1cc2nccc(Oc3ccc(NC(=O)C4(C(=O)Nc5ccc(F)cc5)CC4)cc3)c2cc1O | 88.1% | 71.1% | 30.5% | 54.4% | 76.8% | 67.8% | 78.1% | 59.4% | 29% | 44.9% |
| Oc1ccc(CCCCCCc2ccc(O)cc2)cc1 | 89.2% | 74.5% | 69.6% | 25.6% | 84.9% | -4.64% (active) | 16.8% | 103% | 18.5% | 106% |
| O=C(c1ccc(C(F)(F)F)c(Cl)c1)N(Cc1ccc(Cl)cc1)c1ccc(-c2cc(C(F)(F)F)[nH]n2)c(O)c1 | -18.3% (active) | 0.0577% (active) | 14.6% | 5.66% (active) | 5.25% (active) | 3.03% (active) | 1.19% (active) | -21.4% (active) | 10.4% | 9.19% (active) |
| CC[C@H](Nc1nc(N)nc(N)c1Cl)c1nc2cccc(NCc3ccc(C(=O)NO)cc3)c2c(=O)n1-c1ccccc1 | 71.5% | 42% | 10% | 20.6% | -1.39% (active) | 3.82% (active) | 39.6% | -12.7% (active) | 7.44% (active) | 0.294% (active) |
| COc1cc(/C=C/C(=O)c2c(C)nc3ccccc3c2C)ccc1OCCCOc1cc2c(cc1OC)C(=O)N1CCC[C@H]1C=N2 | -61.3% (active) | -76.4% (active) | 10.2% | 14.2% | -65.8% (active) | -41.2% (active) | 4.18% (active) | -76.4% (active) | -48.6% (active) | -25.5% (active) |
| COc1cc2c(cc1C)NC(=O)/C2=C\c1c[nH]c2ccccc12 | 76.4% | 74.5% | 67.8% | 27.6% | 83.7% | 61.8% | 10.6% | 78.5% | 53.6% | 24.4% |
